The source of these data is the supplement of paper PMC13380429.

Experiment [1] deals with Vero E6 infected with SARS-CoV-2. The experiment in a line: morphology score (similarity to uninfected cells); higher = more like uninfected cells. The following applies: 24 h.
The test system is the same in experiment [2]. Briefly: SARS-CoV-2 infection rate relative to infected DMSO; higher = more infection, active = 60 or less. The conditions noted are these: 24 h.

In experiment [1], `c1cc2c3c(c1)c1c(n3CCNC2)CCCC1` (10 µM) returned a morphology score of -0.0322. In addition, the SARS-CoV-2 infection rate in experiment [2] is 104% (inactive).
Regarding `CCn1nc(C(=O)O)c(=O)c2cc3c(cc21)OCO3` [cinoxacin] (10 µM), the morphology score in experiment [1] was -0.0392. The SARS-CoV-2 infection rate in experiment [2] is 104% (inactive).
Turning to `Fc1cc(F)c2c(c1)[C@H]1C=CC[C@H]1C(c1cccnc1)N2` (some centres not stated) [Golgicide A] (0.833333 µM), in experiment [1], the morphology score worked out at 0.281. Further, the SARS-CoV-2 infection rate in experiment [2] was 104% (inactive).
On the same counts, the results for `CCc1cc(Cl)c(OC)c(C(=O)NC[C@@H]2CCCN2CC)c1O` [eticlopride] (10 µM) are 0.426 and 63.5% (inactive).
In the same order, the values of `Cn1cnnc1Sc1c([N+](=O)[O-])ncn1C` (10 µM) are 0.299 and 87% (inactive).
`NC(=O)c1cnc(N[C@@H]2CCCC[C@@H]2N)nc1Nc1cccc(-n2nccn2)c1` (10 µM) returned a morphology score in experiment [1] of 0.582. Also, in experiment [2], the SARS-CoV-2 infection rate is 17.5% (active).
In the same order, the values of `O=c1c2ccccc2nc2n1CCc1c-2[nH]c2ccccc12` [rutaecarpine] (10 µM) are 0.246 and 105% (inactive).
In the same order, the values of `COc1cc2/c(=N/c3ccc(Br)cc3F)nc[nH]c2cc1OCC1CCN(C)CC1` [vandetanib] (10 µM) are 0.0459 and 102% (inactive).
For the compound `CCCCc1nc(-c2ccc(OCCCN(CC)CC)cc2)cn1-c1ccc(Oc2ccc(Cl)cc2)cc1` [azeliragon] (0.833333 µM), the morphology score in experiment [1] stood at 0.129. In experiment [2], the SARS-CoV-2 infection rate is 93% (inactive).
On the same counts, the results for `COc1cccc2cc(-c3nc([C@H]4CC[C@H](C(=O)O)CC4)n4ncnc(N)c34)[nH]c12` (0.833333 µM) are 0.174 and 112% (inactive).
In the same order, the values of `c1ccc2c(Cc3c[nH]c4ccccc34)c[nH]c2c1` [3,3'-diindolylmethane] (10 µM) are 0.0838 and 113% (inactive).
On the same counts, the results for `CO[C@@H](C)Cn1c(=O)n(C)c2cnc3ccc(-c4cncc(C(C)(C)O)c4)cc3c21` (10 µM) are -0.000833 and 112% (inactive).
On to `O=[N+]([O-])c1cc(O)c(O)c([N+](=O)[O-])c1` (10 µM), for which, in experiment [1], the morphology score stood at 0.123. Besides, the SARS-CoV-2 infection rate in experiment [2] is 101% (inactive).
In the same order, the values of `CCOC(=O)c1ccc(N)cc1` [benzocaine] (10 µM) are -0.0142 and 112% (inactive).
In the same order, the values of `CC(C)c1ccc2c(c1)CC[C@H]1[C@](C)(CN)CCC[C@]21C` [lylamine] (0.833333 µM) are -0.00872 and 106% (inactive).
On the same counts, the results for `O=C(O)[C@H](Cc1ccccc1)NCc1ccc(Cl)cc1` (10 µM) are 0.0118 and 102% (inactive).
Turning to `Cc1ccccc1N(C)C(=O)c1ccc([S+]([O-])c2nccs2)c([N+](=O)[O-])c1` (configuration not stated) (0.833333 µM), the morphology score in experiment [1] was -0.0736. Besides, the SARS-CoV-2 infection rate in experiment [2] was 81% (inactive).
On the same counts, the results for `CCC(=O)N1CCN(c2ccc(-n3c(=O)ccc4cnc5ccc(-c6cnc7ccccc7c6)cc5c43)cc2C(F)(F)F)CC1` [torin-1] (10 µM) are -0.0739 and 107% (inactive).
On the same counts, the results for `CCCn1c(=O)[nH]c(=O)c2nc[nH]c21` [enprofylline] (10 µM) are 0.188 and 94% (inactive).
As to `CNS(=O)(=O)Nc1nccc(Cc2c(C)c3ccc(Oc4ncccn4)cc3oc2=O)c1F` (0.833333 µM), in experiment [1], the morphology score was -0.0748. Also, the SARS-CoV-2 infection rate in experiment [2] is 113% (inactive).
On the same counts, the results for `Cc1cc(N)c2ccccc2[n+]1CCCCCCCCCC[n+]1c(C)cc(N)c2ccccc21` [dequalinium] (10 µM) are 0.175 and 94% (inactive).
In the same order, the values of `C=C[C@@H]1C[C@]1(NC(=O)[C@@H]1C[C@@H](Oc2ncc(OC)c3ccc(Cl)cc23)CN1C(=O)[C@@H](NC(=O)OC(C)(C)C)C(C)(C)C)C(=O)NS(=O)(=O)C1CC1` [asunaprevir] (10 µM) are 0.192 and 85% (inactive).
In the same order, the values of `C#C[C@]1(OC(C)=O)CC[C@H]2[C@@H]3CCC4=CC(=O)CC[C@@H]4[C@H]3CC[C@@]21C` [norethindrone-acetate] (10 µM) are -0.146 and 106% (inactive).
Consider `C[C@]12CCC(=O)C[C@@H]1CC[C@@H]1[C@@H]2CC[C@]2(C)C=CC[C@@H]12` [androstenone] (10 µM), for which the morphology score in experiment [1] was -0.064. The SARS-CoV-2 infection rate in experiment [2] is 112% (inactive).
In experiment [1], `Cn1c2cc([S+](C)[O-])sc2c2cnn(Cc3cccc(N)c3)c(=O)c21` (configuration not stated) (10 µM) returned a morphology score of 0.0427. Also, the SARS-CoV-2 infection rate in experiment [2] is 107% (inactive).
`O=C1[C@H](CC[C@H](O)c2ccc(F)cc2)[C@@H](c2ccc(O)cc2)N1c1ccc(F)cc1` [ezetimibe] (10 µM) came in with a morphology score in experiment [1] of 0.142. Further, the SARS-CoV-2 infection rate in experiment [2] is 110% (inactive).
`CNS(=O)(=O)CCc1ccc2[nH]cc(C3CCN(C)CC3)c2c1` [naratriptan] (10 µM) came in with a morphology score in experiment [1] of 0.0727. In addition, the SARS-CoV-2 infection rate in experiment [2] is 104% (inactive).
In the case of `CCCCCCCCCCCCCCCC[n+]1ccn(Cc2ccccc2)c1C` (0.833333 µM), in experiment [1], the morphology score is 0.0516. In experiment [2], the SARS-CoV-2 infection rate was 104% (inactive).
On the same counts, the results for `OC1(c2ccc(Cl)c(C(F)(F)F)c2)CCN(CCCC(c2ccc(F)cc2)c2ccc(F)cc2)CC1` [penfluridol] (0.833333 µM) are 0.173 and 79% (inactive).
On the same counts, the results for `COc1ccc(-c2coc3cc(O)cc(O)c3c2=O)cc1` [4-methylgenistein] (10 µM) are 0.139 and 103% (inactive).
On the same counts, the results for `N=C1NC(=O)/C(=C/c2ccc(O)cc2)S1` [mirin] (10 µM) are -0.0277 and 112% (inactive).
`CCC(C/C=C/c1ccccc1)(c1ccccc1)N(C)CC1CC1` (configuration not stated) [igmesine] (10 µM) registered a morphology score in experiment [1] of 0.316. In experiment [2], the SARS-CoV-2 infection rate is 97.5% (inactive).
`CN1CCc2cc3c(cc2[C@H]1[C@@H]1OC(=O)c2c1ccc1c2OCO1)OCO3` [bicuculline-(+)] (10 µM) yielded a morphology score in experiment [1] of -0.0434. Also, the SARS-CoV-2 infection rate in experiment [2] is 98% (inactive).
On the same counts, the results for `OCC(O)CN1CCN(c2ccccc2)CC1` (configuration not stated) [dropropizine] (10 µM) are 0.106 and 103% (inactive).
Turning to `Cc1sc(N)c(C(=O)c2cccc(C(F)(F)F)c2)c1C` (10 µM), the morphology score in experiment [1] was -0.0662. Moreover, the SARS-CoV-2 infection rate in experiment [2] was 99% (inactive).
`Cc1ccc(C[N+](C)(C)C)o1` [5-methylfurmethiodide] (10 µM) gave a morphology score in experiment [1] of -0.123. Also, the SARS-CoV-2 infection rate in experiment [2] was 117% (inactive).
Take `Cc1coc2c1C(=O)C(=O)c1c-2ccc2c(C)cccc12` [tanshinone-I] (10 µM): the morphology score in experiment [1] was -0.0142. For the same compound, the SARS-CoV-2 infection rate in experiment [2] is 106% (inactive).
In experiment [1], `CCOCCn1c(N2CCCN(C)CC2)nc2ccccc21` [emedastine] (10 µM) gave a morphology score of 0.137. For the same compound, in experiment [2], the SARS-CoV-2 infection rate was 100% (inactive).
On the same counts, the results for `CC(C)(Cc1ccc2ccccc2c1)NC[C@@H](O)COc1cccc(Cl)c1C#N` (10 µM) are 0.703 and 9.5% (active).
In the same order, the values of `CCCCCCCC(=O)N[C@H](CN1CCCC1)[C@H](O)c1ccc2c(c1)OCCO2` [eliglustat] (10 µM) are 0.2 and 92.5% (inactive).
In the same order, the values of `N#Cc1ccccc1-c1cc(-c2ccccn2)cn(-c2ccccc2)c1=O` [Perampanel] (10 µM) are 0.11 and 90.5% (inactive).
In experiment [1], `CNC(=O)CN(CCN(CCN(CC(=O)[O-])CC(=O)NC)CC(=O)[O-])CC(=O)[O-].[Gd+3]` [gadodiamide] (10 µM) registered a morphology score of -0.0219. In addition, in experiment [2], the SARS-CoV-2 infection rate is 103% (inactive).
On the same counts, the results for `CO[C@H]1/C=C/O[C@@]2(C)Oc3c(C)c(O)c4c(O)c(cc(O)c4c3C2=O)NC(=O)/C(C)=C\C=C\[C@H](C)[C@H](O)[C@@H](C)[C@@H](O)[C@@H](C)[C@H](OC(C)=O)[C@@H]1C` [rifamycin-sv] (10 µM) are 0.117 and 94.2% (inactive).
In turn, `COCc1nnc(N2CC(Oc3ccc(F)cc3Cl)C2)n1-c1ccc(OC)nc1` (10 µM) had a morphology score in experiment [1] of -0.109. Moreover, the SARS-CoV-2 infection rate in experiment [2] is 106% (inactive).
On to `Cc1ccc(NC(=O)c2cccc(N(C)C)c2)cc1NC(=O)c1ccc(O)cc1` (10 µM), for which, in experiment [1], the morphology score was -0.0598. Moreover, the SARS-CoV-2 infection rate in experiment [2] was 97.5% (inactive).
Regarding `CCOC(=O)c1ccc(N2NC(=O)/C(=C/c3ccc([N+](=O)[O-])o3)C2=O)cc1` (10 µM), the morphology score in experiment [1] amounted to 0.149. The SARS-CoV-2 infection rate in experiment [2] was 85% (inactive).
In turn, `CN(C)CCNc1nc2cc(O)ccc2c2c1C(=O)c1ccccc1-2` (10 µM) showed a morphology score in experiment [1] of -0.234. Also, the SARS-CoV-2 infection rate in experiment [2] was 106% (inactive).
On the same counts, the results for `CC(C)(Oc1ccc(Cl)cc1)C(=O)OCCOC(=O)c1cccnc1` [etofibrate] (10 µM) are 0.105 and 105% (inactive).
On the same counts, the results for `COc1ccccc1NC(=O)OCC1CCN(C(=O)OC(C)(C)C)CC1` (10 µM) are 0.0728 and 97% (inactive).
On the same counts, the results for `CCOC(=O)c1ccccc1OC(N)=O` [ethyl-2-(carbamoyloxy)benzoate] (10 µM) are -0.102 and 108% (inactive).
`CCOC(=O)[C@H](CCc1ccccc1)N[C@@H](C)C(=O)N(CC(=O)O)C1Cc2ccccc2C1` [delapril] (10 µM) showed a morphology score in experiment [1] of -0.0271. In experiment [2], the SARS-CoV-2 infection rate was 108% (inactive).
`Cc1ccc(-n2nc(C(C)(C)C)cc2NC(=O)Nc2ccc(OCCN3CCOCC3)c3ccccc23)cc1` [doramapimod] (10 µM): the morphology score in experiment [1] was 0.482. In addition, the SARS-CoV-2 infection rate in experiment [2] was 86% (inactive).
With `O=[N+]([O-])/N=C1\NCCN1Cc1ccc(Cl)nc1` [imidacloprid] (10 µM), in experiment [1], the morphology score worked out at 0.114. The SARS-CoV-2 infection rate in experiment [2] is 98.5% (inactive).
On the same counts, the results for `Cc1cc(CCC[C@H](CC(=O)NO)C(=O)N[C@H](C(=O)N[C@H](C)c2ccccc2)C(C)(C)C)ccc1-c1ccccc1` (0.833333 µM) are -0.0923 and 102% (inactive).
On the same counts, the results for `OC[C@H]1OC(O)[C@H](O)[C@@H](O)[C@@H]1O` (some centres not stated) [dextrose] (10 µM) are -0.00495 and 110% (inactive).
In the same order, the values of `OC(CCCN1CCCCC1)(c1ccccc1)c1ccccc1` [diphenidol] (10 µM) are -0.109 and 104% (inactive).
Compound `C#C[C@]1(O)CC[C@H]2[C@@H]3CCc4cc(O)ccc4[C@H]3CC[C@@]21C` (10 µM) displayed a morphology score in experiment [1] of 0.128. The SARS-CoV-2 infection rate in experiment [2] was 102% (inactive).
In the same order, the values of `CC1=C(/C=C/C(C)=C/C=C/C(C)=C/C(=O)Nc2ccc(O)cc2)C(C)(C)CCC1` [fenretinide] (10 µM) are -0.442 and 116% (inactive).
In experiment [1], `N#CC(=C(/N)Sc1ccccc1N)/C(C#N)=C(/N)Sc1ccccc1N` (10 µM) had a morphology score of -0.197. The SARS-CoV-2 infection rate in experiment [2] was 113% (inactive).
On the same counts, the results for `C=C1/C(=C\C=C2/CCC[C@]3(C)[C@@H]([C@H](C)CCCC(O)(C(F)(F)F)C(F)(F)F)CC[C@@H]23)C[C@@H](O)C[C@@H]1O` [falecalcitriol] (10 µM) are 0.0244 and 95.5% (inactive).
In the same order, the values of `CCNCc1cc(C(C)(C)C)c(O)c(C(C)(C)C)c1` (10 µM) are 0.195 and 99% (inactive).
